# Results reported in the supplement of paper PMC8728848.
# The full list was thinned out, with the strongest signals kept by preference.
# Tests used:
# Test in all cases: glycan array binding signal (z-score within array); higher = stronger binding
# Conditions in all cases: glycan notation: IUPAC condensed, linker removed
# [1] = biological target: Fuc(a1-2)Gal(b1-3)GalNAc(b1-3)Gal(a1-4)Gal(b1-4)Glc
# Outline: (§1)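 From the Consortium for Functional Glycomics database, 3228 arrays were curated, keeping only those whose protein sequence was available. Binding is given as a within-array Z-score averaged across arrays sharing a protein sequence and across linkers. Negative Z-scores can be read as non-binding.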
# [2] = biological target: Fuc(a1-2)Gal(b1-4)GlcNAc(b1-2)Man
# Outline: as §1
# [3] = biological target: Fuc(a1-2)Gal(b1-4)[Fuc(a1-3)]GlcNAc(b1-2)Man(a1-3)[Fuc(a1-2)Gal(b1-4)[Fuc(a1-3)]GlcNAc(b1-2)Man(a1-6)]Man(b1-4)GlcNAc(b1-4)[Fuc(a1-6)]GlcNAc
# Outline: as §1
# [4] = biological target: Fuc(a1-2)Gal3S(b1-4)GlcNAc
# Outline: as §1
# [5] = biological target: Fuc(a1-2)[Gal(a1-3)]Gal(b1-4)[Fuc(a1-3)]GlcNAc
# Outline: as §1
# [6] = biological target: Fuc(a1-2)[GalNAc(a1-3)]Gal(b1-3)GlcNAc
# Outline: as §1
# [7] = biological target: Fuc(a1-2)[GalNAc(a1-3)]Gal(b1-4)GlcNAc
# Outline: as §1
# [8] = biological target: Fuc(a1-2)[GalNAc(a1-3)]Gal(b1-4)GlcNAc(b1-2)Man(a1-3)[Fuc(a1-2)[GalNAc(a1-3)]Gal(b1-4)GlcNAc(b1-2)Man(a1-6)]Man(b1-4)GlcNAc(b1-4)GlcNAc
# Outline: as §1
# [9] = biological target: Fuc(a1-2)[GalNAc(a1-3)]Gal(b1-4)GlcNAc(b1-3)[Fuc(a1-2)[GalNAc(a1-3)]Gal(b1-4)GlcNAc(b1-6)]GalNAc
# Outline: as §1
# [10] = biological target: Fuc(a1-2)[GalNAc(a1-3)]Gal(b1-4)GlcNAc(b1-6)GalNAc
# Outline: as §1
# [11] = biological target: Fuc(a1-3)[Gal3S(b1-4)]GlcNAc6S
# Outline: as §1
# Gal(a1-2)Gal = biological target: Gal(a1-2)Gal
# Outline: as §1
# Gal(a1-3)Gal = biological target: Gal(a1-3)Gal
# Outline: as §1
# [12] = biological target: Gal(a1-3)Gal(b1-3)GlcNAc(b1-3)GalNAc
# Outline: as §1
# [13] = biological target: Gal(a1-3)Gal(b1-4)[Fuc(a1-3)]GlcNAc(b1-2)Man(a1-3)[Gal(a1-3)Gal(b1-4)[Fuc(a1-3)]GlcNAc(b1-2)Man(a1-6)]Man(b1-4)GlcNAc(b1-4)GlcNAc
# Outline: as §1
# Gal(a1-4)GlcNAc = biological target: Gal(a1-4)GlcNAc
# Outline: as §1
# [14] = biological target: Gal(b1-3)GlcNAc(b1-6)[Gal(b1-3)]GalNAc
# Outline: as §1
# [15] = biological target: Gal(b1-3)[Fuc(a1-4)]GlcNAc(b1-2)Man(a1-3)[Gal(b1-3)[Fuc(a1-4)]GlcNAc(b1-2)Man(a1-6)]Man(b1-4)GlcNAc(b1-4)[Fuc(a1-6)]GlcNAc
# Outline: as §1
# [16] = biological target: Gal(b1-4)GlcNAc(b1-3)Gal(b1-4)GlcNAc
# Outline: as §1
# [17] = biological target: Gal(b1-4)GlcNAc(b1-3)Gal(b1-4)GlcNAc(b1-2)Man(a1-3)[Gal(b1-4)GlcNAc(b1-3)Gal(b1-4)GlcNAc(b1-2)Man(a1-6)]Man(b1-4)GlcNAc(b1-4)GlcNAc
# Outline: as §1
# Gal3S(b1-4)Glc = biological target: Gal3S(b1-4)Glc
# Outline: as §1
# Gal3S(b1-4)Glc6S = biological target: Gal3S(b1-4)Glc6S
# Outline: as §1
# Gal6P(b1-4)GlcNAc = biological target: Gal6P(b1-4)GlcNAc
# Outline: as §1
# Gal6S(b1-3)GlcNAc6S = biological target: Gal6S(b1-3)GlcNAc6S
# Outline: as §1
# GalNAc(b1-4)GlcNAc = biological target: GalNAc(b1-4)GlcNAc
# Outline: as §1
# GalNAc(b1-6)GalNAc = biological target: GalNAc(b1-6)GalNAc
# Outline: as §1
# [18] = biological target: GalNAc3S(b1-4)[Fuc(a1-3)]GlcNAc
# Outline: as §1
# GalNAc6S(b1-4)GlcNAc = biological target: GalNAc6S(b1-4)GlcNAc
# Outline: as §1
# GlcA(b1-3)Gal = biological target: GlcA(b1-3)Gal
# Outline: as §1
# [19] = biological target: GlcNAc(b1-2)[GlcNAc(b1-4)]Man(a1-3)[GlcNAc(b1-4)][GlcNAc(b1-2)[GlcNAc(b1-6)]Man(a1-6)]Man(b1-4)GlcNAc(b1-4)GlcNAc
# Outline: as §1
# Kdn(a2-3)Gal(b1-3)GalNAc = biological target: Kdn(a2-3)Gal(b1-3)GalNAc
# Outline: as §1
# [20] = biological target: Man(a1-2)Man(a1-6)[Man(a1-3)]Man(a1-6)[Man(a1-2)Man(a1-2)Man(a1-3)]Man(b1-4)GlcNAc(b1-4)GlcNAc
# Outline: as §1
# [21] = biological target: Neu5Ac(a2-3)Gal(b1-3)GalNAc6S
# Outline: as §1
# [22] = biological target: Neu5Ac(a2-3)Gal(b1-3)GlcNAc(b1-3)GalNAc
# Outline: as §1
# [23] = biological target: Neu5Ac(a2-3)Gal(b1-4)GlcNAc(b1-2)Man(a1-3)[GlcNAc(b1-4)][Neu5Ac(a2-3)Gal(b1-4)GlcNAc(b1-2)Man(a1-6)]Man(b1-4)GlcNAc(b1-4)GlcNAc
# Outline: as §1
# [24] = biological target: Neu5Ac(a2-3)Gal(b1-4)GlcNAc(b1-2)[Neu5Ac(a2-3)Gal(b1-4)GlcNAc(b1-6)]Man(a1-6)[Neu5Ac(a2-3)Gal(b1-4)GlcNAc(b1-2)Man(a1-3)][GlcNAc(b1-4)]Man(b1-4)GlcNAc(b1-4)GlcNAc
# Outline: as §1
# [25] = biological target: Neu5Ac(a2-3)Gal(b1-4)GlcNAc(b1-3)Gal(b1-3)GlcNAc
# Outline: as §1
# [26] = biological target: Neu5Ac(a2-3)[GalNAc(b1-4)]Gal(b1-4)GlcNAc(b1-3)GalNAc
# Outline: as §1
# [27] = biological target: Neu5Ac(a2-6)Gal(b1-4)GlcNAc(b1-2)Man(a1-3)[GlcNAc(b1-2)Man(a1-6)]Man(b1-4)GlcNAc(b1-4)GlcNAc
# Outline: as §1
# [28] = biological target: Neu5Ac(a2-6)Gal(b1-4)GlcNAc(b1-2)Man(a1-3)[Neu5Ac(a2-6)Gal(b1-4)GlcNAc(b1-2)Man(a1-6)]Man(b1-4)GlcNAc(b1-4)[Fuc(a1-6)]GlcNAc
# Outline: as §1
# Neu5Ac(a2-6)GalNAc = biological target: Neu5Ac(a2-6)GalNAc
# Outline: as §1
# [29] = biological target: Neu5Ac(a2-8)Neu5Ac(a2-3)Gal(b1-4)Glc
# Outline: as §1
# Neu5Gc(a2-3)Gal(b1-4)Glc = biological target: Neu5Gc(a2-3)Gal(b1-4)Glc
# Outline: as §1
binder,measurement,setting,value
Mnn9-2N3 (Aspergillus fumigatus) (protein) MAVARRMRRTNPITLLLAAILAIGFFIFVLSPSTTSASPVKAGSASSSSTSQQRREDNAAENPLSPPTKPFFKSQPVRHDGQQAPPPVVQYNLNQLSSTSTSAANGERILILTPMARFVPEYWDNVVKLTYPHELISIGFIIPKNKEGNAALAALEAAIAKTQSGPIDKRFASISILRQDFEPPLQSQDEKERHKISNQKARRESMSRARNSLLFTTLGPATAWVLWLDADIVETPPTLIQDLTAHDHPVLVPNCYQRYYNSEKKKMDVRPYDYNSWIDSSTAQSMAAEMGPDEILLEGYAEMPTYRTLMAHLADTANPNPKKVIELDGVGGTALMVKAEVHRDGAMFPAFPFYHLVETEGFAKMAKRLGYSVYGLPDYFVSRNFFFFFFFFFFG,glycan array binding signal (z-score),[1],-0.365
same,glycan array binding signal (z-score),[2],-1.25
same,glycan array binding signal (z-score),[3],3.21
same,glycan array binding signal (z-score),[4],1.83
same,glycan array binding signal (z-score),[5],-0.761
same,glycan array binding signal (z-score),[6],-1.58
same,glycan array binding signal (z-score),[7],0.402
same,glycan array binding signal (z-score),[8],0.31
same,glycan array binding signal (z-score),[9],-0.67
same,glycan array binding signal (z-score),[10],2.39
same,glycan array binding signal (z-score),[11],3.29
same,glycan array binding signal (z-score),Gal(a1-2)Gal,3.25
same,glycan array binding signal (z-score),Gal(a1-3)Gal,-0.434
same,glycan array binding signal (z-score),[12],-0.015
same,glycan array binding signal (z-score),[13],2.41
same,glycan array binding signal (z-score),Gal(a1-4)GlcNAc,2.75
same,glycan array binding signal (z-score),[14],-0.321
same,glycan array binding signal (z-score),[15],-0.841
same,glycan array binding signal (z-score),[16],-0.099
same,glycan array binding signal (z-score),[17],3.03
same,glycan array binding signal (z-score),Gal3S(b1-4)Glc,3.44
same,glycan array binding signal (z-score),Gal3S(b1-4)Glc6S,1.42
same,glycan array binding signal (z-score),Gal6P(b1-4)GlcNAc,2.57
same,glycan array binding signal (z-score),Gal6S(b1-3)GlcNAc6S,2.52
same,glycan array binding signal (z-score),GalNAc(b1-4)GlcNAc,-0.366
same,glycan array binding signal (z-score),GalNAc(b1-6)GalNAc,-0.275
same,glycan array binding signal (z-score),[18],-0.385
same,glycan array binding signal (z-score),GalNAc6S(b1-4)GlcNAc,-0.802
same,glycan array binding signal (z-score),GlcA(b1-3)Gal,0.326
same,glycan array binding signal (z-score),[19],-0.559
same,glycan array binding signal (z-score),Kdn(a2-3)Gal(b1-3)GalNAc,-2.43
same,glycan array binding signal (z-score),[20],-0.789
same,glycan array binding signal (z-score),[21],2.97
same,glycan array binding signal (z-score),[22],-0.456
same,glycan array binding signal (z-score),[23],-1.34
same,glycan array binding signal (z-score),[24],-0.217
same,glycan array binding signal (z-score),[25],0.123
same,glycan array binding signal (z-score),[26],-2.19
same,glycan array binding signal (z-score),[27],-1.47
same,glycan array binding signal (z-score),[28],0.808
same,glycan array binding signal (z-score),Neu5Ac(a2-6)GalNAc,2.59
same,glycan array binding signal (z-score),[29],2.12
same,glycan array binding signal (z-score),Neu5Gc(a2-3)Gal(b1-4)Glc,-0.055
